About 2,000 (36%) of roughly 5,500 compounds were called active. Another 18% or so got no clear call; they are omitted. Rule as the data show it: active = normalized growth mostly below about 0.91 (no sharp cut-off); inconclusive = no clear call, values can overlap the other calls; inactive = mostly above about 0.92. This is one part of the list.
Experiment: chemical genetic growth profiling, strain panel (AID 1159580);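 also: tested at 20 µM; growth read once vehicle control cultures reached saturation at 30 °C; 1 = growth at the plate median or of vehicle wells; lower values mean less growth of the strain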
Details: growth OD

Measured: normalized growth

CC(C)C1CCC(C(=O)N[C@@H](Cc2ccccc2)C(=O)O)CC1 (some centres not stated)
inactive: S. cerevisiae deletion strains, locus YJR075W, strain HOC1, stronger effect = lower value 0.992 | S. cerevisiae deletion strains, locus YKL009W, strain mrt4, stronger effect = lower value 0.963 | S. cerevisiae deletion strains, locus YKL068W, stronger effect = lower value 1 | S. cerevisiae deletion strains, locus YKL085W, strain MDH1 (second series), stronger effect = lower value 1 | S. cerevisiae deletion strains, locus YKL085W, strain MDH1, stronger effect = lower value 1 | S. cerevisiae deletion strains, locus YKL160W, strain elf1, stronger effect = lower value 0.971 | S. cerevisiae deletion strains, locus YKL190W, strain CNB1, stronger effect = lower value 0.976 | S. cerevisiae deletion strains, locus YKR001C, strain vps1, stronger effect = lower value 1.04 | S. cerevisiae deletion strains, locus YKR026C, strain gcn3, stronger effect = lower value 0.974 | S. cerevisiae deletion strains, locus YKR091W, strain srl3, stronger effect = lower value 0.978 | S. cerevisiae deletion strains, locus YLL001W, strain dnm1, stronger effect = lower value 0.957 | S. cerevisiae deletion strains, locus YLL026W, stronger effect = lower value 0.981 | S. cerevisiae deletion strains, locus YLL041C, strain sdh2, stronger effect = lower value 0.961 | S. cerevisiae deletion strains, locus YLR027C, strain aat2, stronger effect = lower value 0.985 | S. cerevisiae deletion strains, locus YLR039C, strain RIC1, stronger effect = lower value 0.969 | S. cerevisiae deletion strains, locus YLR058C, strain SHM2, stronger effect = lower value 1 | S. cerevisiae deletion strains, locus YLR102C, strain apc9, stronger effect = lower value 0.999 | S. cerevisiae deletion strains, locus YLR113W, strain HOG1, stronger effect = lower value 1.02 | S. cerevisiae deletion strains, locus YLR221C, strain rsa3, stronger effect = lower value 0.987 | S. cerevisiae deletion strains, locus YLR258W, strain gsy2, stronger effect = lower value 0.987 | S. cerevisiae deletion strains, locus YLR262C, strain YPT6 (second series), stronger effect = lower value 0.955 | S. cerevisiae deletion strains, locus YLR262C, strain YPT6, stronger effect = lower value 0.964 | S. cerevisiae deletion strains, locus YLR268W, strain sec22, stronger effect = lower value 1.01 | S. cerevisiae deletion strains, locus YLR320W, strain mms22, stronger effect = lower value 0.979 | S. cerevisiae deletion strains, locus YLR330W, strain CHS5, stronger effect = lower value 1 | S. cerevisiae deletion strains, locus YLR342W, strain FKS1 (second series), stronger effect = lower value 0.965 | S. cerevisiae deletion strains, locus YLR342W, strain FKS1, stronger effect = lower value 0.979 | S. cerevisiae deletion strains, locus YLR357W, strain rsc2, stronger effect = lower value 0.971 | S. cerevisiae deletion strains, locus YLR370C, strain arc18, stronger effect = lower value 0.959 | S. cerevisiae deletion strains, locus YLR371W, strain rom2, stronger effect = lower value 1.01 | S. cerevisiae deletion strains, locus YLR384C, strain iki3, stronger effect = lower value 0.965 | S. cerevisiae deletion strains, locus YLR418C, strain cdc73, stronger effect = lower value 1.05 | S. cerevisiae deletion strains, locus YML016C, strain PPZ1, stronger effect = lower value 1 | S. cerevisiae deletion strains, locus YML032C, strain rad52, stronger effect = lower value 1.02 | S. cerevisiae deletion strains, locus YML120C, strain ndi1, stronger effect = lower value 0.97 | S. cerevisiae deletion strains, locus YML124C, strain tub3, stronger effect = lower value 1.02 | S. cerevisiae deletion strains, locus YMR058W, strain fet3, stronger effect = lower value 0.98 | S. cerevisiae deletion strains, locus YMR078C, strain ctf18, stronger effect = lower value 1.02 | S. cerevisiae deletion strains, locus YMR125W, strain sto1, stronger effect = lower value 0.966 | S. cerevisiae deletion strains, locus YMR129W, stronger effect = lower value 0.977 | S. cerevisiae deletion strains, locus YMR205C, strain PFK2, stronger effect = lower value 0.967 | S. cerevisiae deletion strains, locus YMR223W, strain ubp8, stronger effect = lower value 1.02 | S. cerevisiae deletion strains, locus YMR231W, strain pep5, stronger effect = lower value 0.971 | S. cerevisiae deletion strains, locus YMR263W, strain SAP30, stronger effect = lower value 0.974 | S. cerevisiae deletion strains, locus YMR307W, strain GAS1, stronger effect = lower value 0.998 | S. cerevisiae deletion strains, locus YNL067W, strain RPL9B, stronger effect = lower value 0.999 | S. cerevisiae deletion strains, locus YNL071W, strain lat1, stronger effect = lower value 0.979 | S. cerevisiae deletion strains, locus YNL128W, strain TEP1, stronger effect = lower value 0.971 | S. cerevisiae deletion strains, locus YNL153C, strain GIM3, stronger effect = lower value 1 | S. cerevisiae deletion strains, locus YNL183C, strain NPR1, stronger effect = lower value 0.955 | S. cerevisiae deletion strains, locus YNL209W, strain ssb2, stronger effect = lower value 0.963 | S. cerevisiae deletion strains, locus YNL233W, strain BNI4, stronger effect = lower value 1.01 | S. cerevisiae deletion strains, locus YNL248C, strain rpa49, stronger effect = lower value 0.976 | S. cerevisiae deletion strains, locus YNL250W, strain rad50, stronger effect = lower value 1.01 | S. cerevisiae deletion strains, locus YNL271C, strain bni1, stronger effect = lower value 1.01 | S. cerevisiae deletion strains, locus YNL298W, strain CLA4, stronger effect = lower value 1.01 | S. cerevisiae deletion strains, locus YNL307C, strain MCK1, stronger effect = lower value 1.03 | S. cerevisiae deletion strains, locus YNL322C, strain KRE1 (second series), stronger effect = lower value 0.992 | S. cerevisiae deletion strains, locus YNL322C, strain KRE1, stronger effect = lower value 0.998 | S. cerevisiae deletion strains, locus YNR049C, strain mso1, stronger effect = lower value 0.975 | S. cerevisiae deletion strains, locus YNR052C, strain pop2, stronger effect = lower value 1.01 | S. cerevisiae deletion strains, locus YOL006C, strain TOP1, stronger effect = lower value 1.03 | S. cerevisiae deletion strains, locus YOL012C, strain htz1 1.07 | S. cerevisiae deletion strains, locus YOL147C, strain pex11, stronger effect = lower value 1.02 | S. cerevisiae deletion strains, locus YOR001W, strain rrp6, stronger effect = lower value 0.967 | S. cerevisiae deletion strains, locus YOR061W, strain CKA2, stronger effect = lower value 1 | S. cerevisiae deletion strains, locus YOR069W, strain VPS5, stronger effect = lower value 0.994 | S. cerevisiae deletion strains, locus YOR070C, strain gyp1, stronger effect = lower value 0.974 | S. cerevisiae deletion strains, locus YOR080W, strain dia2, stronger effect = lower value 0.977 | S. cerevisiae deletion strains, locus YOR083W, strain WHI5, stronger effect = lower value 0.984 | S. cerevisiae deletion strains, locus YOR106W, strain vam3, stronger effect = lower value 0.981 | S. cerevisiae deletion strains, locus YOR136W, strain idh2, stronger effect = lower value 1.02 | S. cerevisiae deletion strains, locus YOR144C, strain elg1, stronger effect = lower value 1.01 | S. cerevisiae deletion strains, locus YOR184W, strain ser1, stronger effect = lower value 1 | S. cerevisiae deletion strains, locus YOR231W, strain MKK1, stronger effect = lower value 0.966 | S. cerevisiae deletion strains, locus YOR265W, strain rbl2, stronger effect = lower value 0.975 | S. cerevisiae deletion strains, locus YOR270C, strain vph1, stronger effect = lower value 0.949 | S. cerevisiae deletion strains, locus YOR290C, strain snf2, stronger effect = lower value 0.962 | S. cerevisiae deletion strains, locus YOR316C, strain cot1, stronger effect = lower value 1 | S. cerevisiae deletion strains, locus YPL051W, strain arl3, stronger effect = lower value 0.976 | S. cerevisiae deletion strains, locus YPL055C, strain LGE1, stronger effect = lower value 0.996 | S. cerevisiae deletion strains, locus YPL078C, strain atp4, stronger effect = lower value 0.974 | S. cerevisiae deletion strains, locus YPL106C, strain sse1, stronger effect = lower value 0.96 | S. cerevisiae deletion strains, locus YPL240C, strain hsp82, stronger effect = lower value 0.981 | S. cerevisiae deletion strains, locus YPL241C, strain CIN2, stronger effect = lower value 0.983 | S. cerevisiae deletion strains, locus YPL256C, strain CLN2, stronger effect = lower value 0.982 | S. cerevisiae deletion strains, locus YPR119W, strain clb2, stronger effect = lower value 1.01 | S. cerevisiae deletion strains, locus YPR141C, strain kar3, stronger effect = lower value 1.02 | S. cerevisiae deletion strains, locus YPR163C, strain tif3, stronger effect = lower value 1.02 | S. cerevisiae deletion strains, locus YPR167C, strain met16, stronger effect = lower value 1.01 | S. cerevisiae deletion strains, strain wtn01, stronger effect = lower value 1 | S. cerevisiae strains, strain wild type, stronger effect = lower value 0.986
